Results reported in PubChem BioAssay (Tox21).
Where “and” joins values, the source holds several entries; their conditions need not be identical. Equal entries are not always repeated. Inconclusive results are not listed. Some structures have more than one record in an assay (separate samples or runs), and their calls can disagree. Calls of active or inactive are those of the source. Unless noted, the call rests on the fitted dose curve; in most records, active means well fitted curve in the direction sought with a large enough effect in the repeat runs; inconclusive means weak or mixed curves; inactive means no such curve, though single readings can be large; an effect the other way counts as inactive or inconclusive.

Tests used:
[1] = qHTS assay to identify small molecule agonists of the vitamin D receptor (VDR) signaling pathway - cell viability counter screen (AID 743224); further: nearly all actives have a fitted effect of over 50% in size; further: potency means the concentration at half of the fitted maximal effect
Summary of the method: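 Cells: VDR-bla, 2,000/well, settled 4 h. Treatment: compounds in DMSO, 16 h, 37C/5% CO2. Readout: CellTiter-Glo luminescence after 30 min RT.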

[2] = qHTS assay to identify small molecule antagonists of the vitamin D receptor (VDR) signaling pathway - cell viability counter screen (AID 743225); further: nearly all actives have a fitted effect of over 50% in size; further: potency means the concentration at half of the fitted maximal effect
Summary of the method: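 Luminescent cell viability (CellTiter-Glo) in VDR-bla HEK 293T cells after 16 h compound exposure at 37C in the presence of 3 nM final 1-alpha,25-dihydroxy vitamin D3.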

[3] = qHTS assay to identify small molecule agonists of the endoplasmic reticulum stress response signaling pathway (AID 1159516; active means well fitted activation curve with a large enough effect in the signal ratio in the repeat runs, not every such curve was filed as active; the % refers to the signal ratio)
Summary of the method: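 Cells are seeded at 1,500 per well and incubated overnight. Compounds in DMSO are added for 5 hr at 37 C, then beta-lactamase FRET substrate for 2 hr at room temperature, and fluorescence at 460 and 530 nm is measured.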

[4] = qHTS assay to identify small molecule antagonists of the retinoid-related orphan receptor gamma (ROR-gamma) signaling pathway - cell viability counter screen (AID 1159520); further: nearly all actives have a fitted effect of over 50% in size; further: potency means the concentration at half of the fitted maximal effect
Summary of the method: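 Tet-on ROR gamma CHO cells (1,000/well) were plated 4 hr, given compounds in DMSO for 2 hr at 37 C, then induced with 1 uM final doxycycline for 16 hr. Viability was read as ATP by CellTiter-Glo luminescence after 30 min.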

[5] = molecular target: Nuclear receptor ROR-gamma (Homo sapiens) (UniProt P51449); experiment: qHTS assay to identify small molecule antagonists of the retinoid-related orphan receptor gamma (ROR-gamma) signaling pathway (AID 1159521; further: nearly all actives have a fitted effect of over 50% in size; further: potency means the concentration at half of the fitted maximal effect)
Summary of the method: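 CHO cells expressing RORγ under a TET-on promoter, luciferase under RORE control. Dox 1 uM final, 16 h; compounds added 2 h prior. Luminescence decrease measured.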

[6] = qHTS assay to identify small molecule agonists of the AP-1 signaling pathway - cell viability counter screen (AID 1159525; calls by dose curve; further: nearly all actives have a fitted effect of over 55% in size; further: potency means the concentration at half of the fitted maximal effect)
Summary of the method: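 Each titration point was normalised to DMSO and tetra n-octyl ammonium bromide controls. The read was Cell Titer Glo luminescence after 30 min at RT, following 5 h compound exposure of ME-180 AP-1-bla cells at 37 °C.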

[7] = qHTS assay to identify small molecule agonists of the AP-1 signaling pathway (AID 1159526; calls by dose curve)
[8] = qHTS assay to identify small molecule agonists of the RXR signaling pathway - cell viability counter screen (AID 1159529); further: nearly all actives have a fitted effect of over 50% in size; further: potency means the concentration at half of the fitted maximal effect
Summary of the method: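 Same-well viability check after the LiveBLAzer FRET read: CellTiter-Glo added, luminescence measured after 30 min at room temperature. Reporter HEK 293T cells had been treated with compounds for 16 hr following a 5 hr preincubation.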

[9] = qHTS assay to identify small molecule antagonists of the retinoid acid receptor (RAR) signaling pathway - cell viability counter screen (AID 1159551); further: nearly all actives have a fitted effect of over 35% in size; further: potency means the concentration at half of the fitted maximal effect
Summary of the method: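 Cells (C3RL4) are plated, incubated overnight, dosed with compound in DMSO, then given retinol at 1 uM final. After 6 h at 37 C, CellTiter-Glo is added and luminescence read following 30 min at room temperature.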

[10] = qHTS assay to identify small molecule antagonists of the retinoic acid receptor (RAR) signaling pathway (AID 1159552; further: nearly all actives have a fitted effect of over 50% in size; further: potency means the concentration at half of the fitted maximal effect)
Summary of the method: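 Readout: luciferase luminescence, 30 min post-reagent at RT. Setup: C3RL4 RARE reporter cells, compounds plus retinol 1 uM final, 6 hr incubation at 37 C and 5% CO2.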

[11] = qHTS assay to identify small molecule agonists of the retinoic acid receptor (RAR) signaling pathway (AID 1159553); further: potency means the concentration at half of the fitted maximal effect
Summary of the method: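 Seed C3RL4 reporter cells at 1,000 per well and incubate overnight at 37 C. Add compounds in DMSO, incubate 6 hr. Add luciferase reagent, wait 30 min at room temperature, read luminescence.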

[12] = qHTS assay to identify small molecule antagonists of the estrogen related receptor (ERR) signaling pathway from Tox21 library - cell viability counter screen (AID 1224834); further: nearly all actives have a fitted effect of over 30% in size; further: potency means the concentration at half of the fitted maximal effect
Summary of the method: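 ERR cells, 2,000/well; 6 h settle at 37 C/5% CO2; pin-tool compound transfer in DMSO; 17.5 h at 37 C; CellTiter-Fluor, 30 min; fluorescence intensity.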

[13] = qHTS assay to identify small molecule antagonists of the estrogen related receptor (ERR) signaling pathway - cell viability counter screen (AID 1224818); further: series mostly up to about 46 µM
Summary of the method: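 ERR cells, 2,000/well; 6 h settle at 37 C/5% CO2; compound pin transfer (DMSO); 17.5 h at 37 C; CellTiter-Fluor, 30 min, fluorescence read.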

[14] = qHTS assay to identify small molecule antagonists of the estrogen related receptor (ERR) signaling pathway (AID 1224819)
Summary of the method: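 qHTS in ERR cells, 2,000/well, 1536 format. Cpd (DMSO) added after 6 h settle, 18 h 37 C. One-Glo luminescence, 30 min RT.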

[15] = qHTS assay to identify small molecule agonists of the estrogen related receptor (ERR) signaling pathway (AID 1224820)
Summary of the method: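 Following a 6 h settling period, 2,000 ERR cells per well receive DMSO-dissolved compounds by pin tool and incubate 18 h at 37 C; agonist activity is scored from One-Glo luminescence read 30 min post-addition.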

[16] = test system: estrogen-related receptor alpha (ERRalpha) with PGC-1alpha coactivator, human; experiment: qHTS assay to identify small molecule antagonists of the estrogen related receptor signaling pathway with the pleiotropic PPARgamma coactivator (PGC) (AID 1224821; calls by dose curve)
Summary of the method: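 Screening used NTP's PGC/ERR cells, dosed via pin tool with compound in DMSO alongside positive and negative controls. After 18 h at 37 C, One-Glo reagent sat 30 min at room temperature before luminescence detection.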

[17] = qHTS assay to identify small molecule antagonists of the estrogen related receptor signaling pathway with the pleiotropic PPARgamma coactivator (PGC) cell viability counter screen (AID 1224822;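 further: series mostly up to about 46 µM; viability read after 17.5 h compound exposure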)
Summary of the method: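 Multiplexed viability counter screen run in PGC/ERR cells treated with compounds for 17.5 h at 37 C; live-cell protease signal measured by CellTiter-Fluor fluorescence.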

[18] = qHTS assay to identify small molecule agonists of the estrogen related receptor signaling pathway with the pleiotropic PPARgamma coactivator (PGC) (AID 1224823)
Summary of the method: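 In this quantitative high-throughput screen, an 18 h, 37 C treatment of PGC/ERR cells with compounds in DMSO preceded a One-Glo luminescence read taken after 30 min at room temperature.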

[19] = molecular target: Retinoic acid receptor RXR-alpha (Homo sapiens) (UniProt P19793); experiment: qHTS assay to identify small molecule agonists of the RXR signaling pathway (AID 1159527; calls by dose curve; further: nearly all actives have a fitted effect of over 35% in size)
Chain of Retinoic acid receptor RXR-alpha (Homo sapiens) (P19793 whole entry, looked up): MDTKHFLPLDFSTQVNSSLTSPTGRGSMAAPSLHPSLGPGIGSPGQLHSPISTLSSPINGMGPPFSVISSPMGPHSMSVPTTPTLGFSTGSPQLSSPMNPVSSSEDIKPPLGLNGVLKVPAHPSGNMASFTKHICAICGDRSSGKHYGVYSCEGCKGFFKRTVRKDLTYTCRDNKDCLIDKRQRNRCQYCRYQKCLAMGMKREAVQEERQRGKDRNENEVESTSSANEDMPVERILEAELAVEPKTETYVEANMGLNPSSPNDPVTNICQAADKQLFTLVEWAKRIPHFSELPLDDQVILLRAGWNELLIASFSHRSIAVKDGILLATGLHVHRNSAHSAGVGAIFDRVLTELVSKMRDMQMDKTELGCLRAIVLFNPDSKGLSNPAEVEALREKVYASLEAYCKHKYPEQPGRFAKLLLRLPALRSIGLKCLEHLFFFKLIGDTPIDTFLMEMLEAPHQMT
Summary of the method: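 Beta-lactamase reporter assay, agonist format. Engineered HEK 293T line, charcoal-stripped FBS at 2%, overnight (16 hr) exposure, fluorescence at 460 and 530 nm after 405 nm excitation.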

[20] = qHTS assay to identify small molecule agonists of the endoplasmic reticulum stress response signaling pathway - cell viability counter screen (AID 1159517; calls by dose curve; further: nearly all actives have a fitted effect of over 50% in size; further: potency means the concentration at half of the fitted maximal effect)
Summary of the method: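 Cytotoxicity of test compounds toward ESRE-bla HeLa cells was assessed after 5 hr exposure. The luminescent CellTiter-Glo signal was measured 30 min after reagent addition.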

Measured: Potency

C(=C/c1ccccc1)/c1ccccc1
not listed: [13] | [14] | [15] | [16] | [17] | [18] | [19] | [20]
inactive: all other assays above

CCN(CC)CCOc1ccc(C(O)(Cc2ccc(Cl)cc2)c2ccc(C)cc2)cc1 (stereo not drawn)
inactive: [3]
active: [2] 23.9 µM | [5] 29.8 µM | [8] 21.3 µM | [10] 26.6 µM | [12] 33.5 µM

S=P(N1CC1)(N1CC1)N1CC1
active: [1] 41 µM
not listed: [2] | [5] | [6] | [7] | [8] | [10] | [19] | [20]
inactive: all other assays above

CC(C)(c1cc(Br)c(OCCO)c(Br)c1)c1cc(Br)c(OCCO)c(Br)c1
inactive: [3] | [9] | [11]
active: [1] 38 µM | [4] 47.5 µM | [8] 42.7 µM | [12] 42.3 µM

C[C@]12CC[C@H]3C(=CCc4cc(O)ccc43)[C@@H]1CCC2=O
active: [8] 21.9 µM | [12] 54.5 µM
inactive: [1] | [3] | [4] | [5] | [7] | [10]

CCOC(=O)COc1ccc(C)cc1
inactive: [1] | [2] | [3] | [4] | [5] | [6] | [7] | [19] | [8] | [10] | [12]

COC(=O)C1=C(C)NC(C)=C(C(=O)OCCCN2CCC(c3ccccc3)(c3ccccc3)CC2)C1c1cccc([N+](=O)[O-])c1 (stereo not drawn)
inactive: [3] | [6] | [9] | [11]
active: [2] 23.9 µM | [5] 23.7 µM | [12] 21.1 µM

O=C(Oc1ccccc1)c1cccc(C(=O)Oc2ccccc2)c1
active: [11] 0.456 µM
inactive: [3] | [4] | [5] | [6] | [9] | [10] | [13] | [12]

NCCCCCCNCCCCCCN
not listed: [3] | [13] | [14] | [15] | [16] | [17] | [18] | [19]
inactive: all other assays above

CCN=C1C=CC(=C(c2ccc(N(CC)CC)cc2)c2ccc(N(CC)CC)cc2)c2ccccc21
active: [2] 19.4 µM | [20] 38.7 µM | [4] 6.82 µM | [5] 2.71 µM | [6] 38.7 µM | [8] 15.4 µM | [9] 24.2 µM | [10] 4.83 µM | [12] 8.58 µM

CC(C)(C)CC(C)(C)c1ccccc1O
active: [1] 19.6 µM | [2] 22 µM | [20] 49.2 µM | [4] 61.4 µM | [5] 68.9 µM | [6] 43.9 µM | [8] 39.1 µM | [10] 27.4 µM

CO[C@H]1C=CO[C@@]2(C)Oc3c(C)c(O)c4c(O)c(cc(O)c4c3C2=O)NC(=O)/C(C)=C\C=C/[C@H](C)[C@H](O)[C@@H](C)[C@@H](O)[C@@H](C)[C@H](OC(C)=O)[C@@H]1C
inactive: [2] | [20] | [4] | [9] | [10] | [11]
active: [5] 43.6 µM | [6] 49.3 µM | [8] 12.4 µM | [12] 61.6 µM

CCc1cccc(C)c1
inactive: [1] | [2] | [20] | [4] | [5] | [6] | [8] | [9]

Nc1ccc2cc3ccc(N)cc3nc2c1
24.5 µM (active) and inactive: [1]
active: [4] 26.6 µM | [10] 4.33 µM and 16.8 µM
inactive: [20] | [5] | [6]

C/C=C/C(=O)Oc1c(CCCCCC(C)C)cc([N+](=O)[O-])cc1[N+](=O)[O-]
active: [1] 13.8 µM | [20] 21.9 µM | [4] 19.3 µM | [5] 6.11 µM | [8] 24.5 µM | [10] 17.2 µM | [12] 24.3 µM
inactive: [9] | [11]

c1ccc(Sc2ccccc2)cc1
inactive: [2] | [4] | [5] | [6] | [9] | [10] | [12]
active: [20] 43.6 µM

CSc1ccc2c(c1)N(CCC1CCCCN1C)c1ccccc1S2 (stereo not drawn)
48.4 µM (active) and inactive: [4]
27.2 µM (active) and inactive: [5]
inactive: [15]
inactive and 26.6 µM (active): [1]
active: [2] 24.4 µM and 23.9 µM | [20] 43.5 µM | [8] 19.4 µM and 26.8 µM | [9] 60.9 µM | [10] 24.2 µM and 29.8 µM | [12] 43.1 µM and 33.5 µM
43.5 µM (active) and inactive: [6]

CCCCCCOc1cc(C)c(O)c(C)c1C
active: [1] 39.4 µM | [2] 35.1 µM | [20] 55.6 µM | [4] 61.9 µM | [5] 49.2 µM | [6] 44.2 µM | [8] 35.1 µM | [12] 61.9 µM

O=C(Nc1ccc(Cl)cc1)Nc1ccc(Cl)c(C(F)(F)F)c1
inactive: [11]
active: [1] 11.9 µM | [2] 12 µM | [20] 21.3 µM | [4] 23.7 µM | [5] 7.5 µM | [6] 16.9 µM | [8] 12 µM | [9] 29.8 µM | [10] 23.7 µM

CCCCCCCCCCCCCC[n+]1ccccc1
active: [1] 24.5 µM | [2] 24.5 µM | [20] 17.4 µM | [4] 61.1 µM | [5] 4.86 µM | [6] 49 µM | [8] 12.3 µM | [12] 27.3 µM

C=C1C(C)(C)[C@@]2(Cl)C(Cl)[C@]1(Cl)C(Cl)(Cl)C2(Cl)Cl (stereo partly drawn)
active: [20] 48.1 µM | [4] 67.3 µM | [5] 47.7 µM | [6] 48.1 µM | [8] 19.1 µM | [10] 60 µM | [12] 67.3 µM
inactive: [9] | [11]
